Calls of active or inactive are those of the source.

The nature of test [1]: small molecules captured by biotinylated probe aFSTL3 – biochemical, small-molecule microarray, fluorescence 635/667, stem cell growth factor project, primary screen (AID 1064).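 Note: measures binding of the biotinylated anti-FSTL3 antibody to printed compounds.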 Conditions: higher = more signal.
Test [2] is described as follows: binders from COS7 lysate, DM2A8 probe, primary screen, torsin A project, cell lysate, small-molecule microarray, fluorescence 635/667 (AID 1065). The settings on record: higher = more signal, COS7 lysate expressing mutant human TOR1A.
Test [3] in a line: small molecules captured by biotinylated probe aFGF2 – biochemical, small-molecule microarray, fluorescence 635/667, stem cell growth factor project, primary screen (AID 1067).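 Note: measures binding of biotinylated aFGF2 protein to printed compounds on slides; z-score merges feature fluorescence and signal-to-noise across triplicate slides.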 Conditions: higher = more signal.
Test [4] is described as follows: small molecules captured by biotinylated probe aFGF10 – biochemical, small-molecule microarray, fluorescence 635/667, stem cell growth factor project, primary screen (AID 1071).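 Note: score merges 667 nm spot intensity and signal to noise from triplicate slides.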 The settings on record: higher = more signal.
Test [5] addresses Neurogenic locus notch homolog protein 2 (Homo sapiens) (UniProt Q04721). Kind of test: small molecules binding Notch2 protein – biochemical, small-molecule microarray, 635 nm fluorescence, stem cell growth factors, primary screen (AID 1073). Conditions: higher = more signal.
The target of test [6] is Pro-neuregulin-1, membrane-bound isoform (Homo sapiens) (UniProt Q02297). Kind of test: small molecules binding neuregulin-1 protein – biochemical, small-molecule microarray, fluorescence 635/667, psychiatric disease protein project, primary screen (AID 1075).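 Note: score combines 667 nm spot fluorescence with signal to noise.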 Conditions: NRG1 binding, 635 nm fluorescence, higher = more signal.
Chain of Pro-neuregulin-1, membrane-bound isoform (Homo sapiens) (Q02297 whole entry, looked up, the tested form may be a part, canonical isoform): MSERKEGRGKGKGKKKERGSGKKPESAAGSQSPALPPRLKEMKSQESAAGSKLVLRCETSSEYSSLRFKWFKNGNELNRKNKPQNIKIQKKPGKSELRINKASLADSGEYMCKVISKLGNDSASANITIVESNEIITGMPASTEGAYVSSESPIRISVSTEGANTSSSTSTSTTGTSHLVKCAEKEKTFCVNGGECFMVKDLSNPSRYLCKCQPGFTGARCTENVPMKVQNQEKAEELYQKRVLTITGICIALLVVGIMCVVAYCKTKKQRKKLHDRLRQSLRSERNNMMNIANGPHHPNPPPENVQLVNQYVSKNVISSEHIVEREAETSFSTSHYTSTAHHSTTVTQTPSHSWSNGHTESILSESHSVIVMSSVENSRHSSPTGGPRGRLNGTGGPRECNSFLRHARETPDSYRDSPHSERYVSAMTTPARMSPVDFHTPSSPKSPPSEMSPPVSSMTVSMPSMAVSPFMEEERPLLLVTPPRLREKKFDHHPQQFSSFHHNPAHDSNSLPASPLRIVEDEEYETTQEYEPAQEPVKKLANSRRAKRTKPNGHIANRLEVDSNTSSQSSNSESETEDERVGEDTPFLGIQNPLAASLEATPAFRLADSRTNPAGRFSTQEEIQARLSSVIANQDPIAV
In test [7] the test system is Neuregulin-1 EGF-like domain. Kind of test: small molecules binding NRG1 EGF domain – biochemical, small-molecule microarray, 635 nm fluorescence, primary screen (AID 1081).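 Note: binding of the protein to compounds printed on small-molecule microarray slides.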 The settings on record: higher = more signal.
Test [8] in a line: FRG1 expression reporter modulators in myotubes – cell-based, C2C12 myotubes, firefly/Renilla luciferase, luminescence, FRG1 inhibition for FSHD, primary screen (AID 1084). The settings on record: FRG1 promoter luciferase, higher = more signal, called active from +8 up or from −8 down.
The nature of test [9]: small molecules captured by biotinylated probe aFST – biochemical, small-molecule microarray, fluorescence 635/667, stem cell growth factor project, primary screen (AID 1086).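 Note: score merges 667 nm fluorescence with signal-to-noise of each printed compound spot.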 The settings on record: higher = more signal.
Test [10] in a line: binders of probe aHhip on microarray, primary screen, stem cell growth factor project, biochemical, small-molecule microarray, fluorescence 635/667 (AID 1087).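 Note: score merges spot fluorescence at 667nm with spot signal to noise ratio.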 The settings on record: higher = more signal.
Test [11] concerns PRMT1 (protein arginine N-methyltransferase 1). Kind of test: small molecules binding arginine methyltransferase PRMT1 – biochemical, small-molecule microarray, 635 nm fluorescence, primary screen (AID 1088).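 Note: binding of Prmt1 protein to compounds spotted on small-molecule microarray slides.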 Conditions: higher = more signal.
Test [12] can be described thus: growth effects on S. cerevisiae YJM789 – YJM789 clinical isolate, OD600, 24 h, basal, primary screen (AID 1089).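 Note: growth of clinical yeast isolate S. cerevisiae YJM 789 seeded 1000 cells per well; test concentration not given here.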 The settings on record: higher = more signal, called active from +8 up or from −8 down.
The nature of test [13]: S. pombe growth modifiers, basal conditions – strain 972, OD600, 24 h, no modulator, primary screen (AID 1090).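 Note: basal condition with compound alone and no growth modifier present; test concentration not given here.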 Conditions: S. pombe 972 growth, higher = more signal, called active from +8 up or from −8 down.
Test [14] can be described thus: budding yeast growth modifiers under rapamycin – strain BY4716, OD600, 96 h, primary screen (AID 1091). Note: test concentration not given here. The settings on record: S. cerevisiae BY4716 + rapamycin, higher = more signal, called active from +8 up or from −8 down.
For test [15], the target named is Torsin-1A-interacting protein 2 (Homo sapiens) (UniProt Q8NFQ8). Kind of test: small molecules binding lysate-expressed LULL1 – cell lysate, human LULL1 lysate, 635/667 nm fluorescence, primary screen (AID 1092).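 Note: score merges per-feature 667 nm fluorescence with signal-to-noise.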 The settings on record: small-molecule microarray, hLULL1 lysate binding, 635 nm fluorescence; higher = more signal.
Chain of Torsin-1A-interacting protein 2 (Homo sapiens) (Q8NFQ8 whole entry, looked up): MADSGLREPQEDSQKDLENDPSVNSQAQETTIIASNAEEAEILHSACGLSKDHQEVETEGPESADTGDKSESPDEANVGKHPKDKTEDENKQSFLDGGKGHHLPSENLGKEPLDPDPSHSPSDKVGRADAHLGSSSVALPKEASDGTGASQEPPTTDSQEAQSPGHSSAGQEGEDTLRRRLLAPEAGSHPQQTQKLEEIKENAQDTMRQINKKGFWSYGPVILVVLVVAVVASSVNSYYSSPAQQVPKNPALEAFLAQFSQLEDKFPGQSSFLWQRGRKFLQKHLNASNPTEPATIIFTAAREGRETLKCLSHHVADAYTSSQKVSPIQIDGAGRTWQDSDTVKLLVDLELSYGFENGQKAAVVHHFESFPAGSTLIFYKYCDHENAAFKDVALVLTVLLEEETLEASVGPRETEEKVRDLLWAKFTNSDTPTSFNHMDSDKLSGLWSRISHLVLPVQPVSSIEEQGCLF
The nature of test [16]: optical density change of DRC41 E. coli – strain DRC41, OD650, 24 h, E. coli filamentation project, primary screen (AID 1093).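 Note: MC1000 strain lacking acrAB efflux and sulA so SOS filamentation is blocked; test concentration not given here.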 Conditions: E. coli DRC41 growth, higher = more signal, called active from +8 up or from −8 down.
Test [17] is described as follows: probe aLefty2 binding to arrayed compounds – biochemical, biotinylated probe, 635/667 nm fluorescence, primary screen (AID 1094).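 Note: score merges spot fluorescence near 667 nm with spot signal-to-noise ratio.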 Conditions: small-molecule microarray, higher = more signal.
Test [18] deals with Noggin (protein binding on small-molecule microarray). Kind of test: small molecules binding Noggin protein – biochemical, 635/667 nm fluorescence, primary screen (AID 1095).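 Note: score merges 667 nm feature fluorescence with signal to noise over triplicate slides.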 The settings on record: 635 nm fluorescence, higher = more signal.
The target in test [19] is Neurogenic locus notch homolog protein 3 (Homo sapiens) (UniProt Q9UM47). Kind of test: small molecules binding NOTCH3 protein – biochemical, 635/667 nm fluorescence, primary screen (AID 1096). The settings on record: small-molecule microarray, 635 nm fluorescence, higher = more signal.
Test [20] in a line: probe aEGFR binding to arrayed compounds – biochemical, biotinylated probe, 635/667 nm fluorescence, primary screen (AID 1097).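 Note: probe is a biotinylated anti-EGFR antibody binding compounds printed on slides; score combines fluorescence near 667 nm and signal to noise of each spot.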 The settings on record: small-molecule microarray, higher = more signal.

Chain of Neurogenic locus notch homolog protein 2 (Homo sapiens) (Q04721 whole entry, looked up, canonical isoform): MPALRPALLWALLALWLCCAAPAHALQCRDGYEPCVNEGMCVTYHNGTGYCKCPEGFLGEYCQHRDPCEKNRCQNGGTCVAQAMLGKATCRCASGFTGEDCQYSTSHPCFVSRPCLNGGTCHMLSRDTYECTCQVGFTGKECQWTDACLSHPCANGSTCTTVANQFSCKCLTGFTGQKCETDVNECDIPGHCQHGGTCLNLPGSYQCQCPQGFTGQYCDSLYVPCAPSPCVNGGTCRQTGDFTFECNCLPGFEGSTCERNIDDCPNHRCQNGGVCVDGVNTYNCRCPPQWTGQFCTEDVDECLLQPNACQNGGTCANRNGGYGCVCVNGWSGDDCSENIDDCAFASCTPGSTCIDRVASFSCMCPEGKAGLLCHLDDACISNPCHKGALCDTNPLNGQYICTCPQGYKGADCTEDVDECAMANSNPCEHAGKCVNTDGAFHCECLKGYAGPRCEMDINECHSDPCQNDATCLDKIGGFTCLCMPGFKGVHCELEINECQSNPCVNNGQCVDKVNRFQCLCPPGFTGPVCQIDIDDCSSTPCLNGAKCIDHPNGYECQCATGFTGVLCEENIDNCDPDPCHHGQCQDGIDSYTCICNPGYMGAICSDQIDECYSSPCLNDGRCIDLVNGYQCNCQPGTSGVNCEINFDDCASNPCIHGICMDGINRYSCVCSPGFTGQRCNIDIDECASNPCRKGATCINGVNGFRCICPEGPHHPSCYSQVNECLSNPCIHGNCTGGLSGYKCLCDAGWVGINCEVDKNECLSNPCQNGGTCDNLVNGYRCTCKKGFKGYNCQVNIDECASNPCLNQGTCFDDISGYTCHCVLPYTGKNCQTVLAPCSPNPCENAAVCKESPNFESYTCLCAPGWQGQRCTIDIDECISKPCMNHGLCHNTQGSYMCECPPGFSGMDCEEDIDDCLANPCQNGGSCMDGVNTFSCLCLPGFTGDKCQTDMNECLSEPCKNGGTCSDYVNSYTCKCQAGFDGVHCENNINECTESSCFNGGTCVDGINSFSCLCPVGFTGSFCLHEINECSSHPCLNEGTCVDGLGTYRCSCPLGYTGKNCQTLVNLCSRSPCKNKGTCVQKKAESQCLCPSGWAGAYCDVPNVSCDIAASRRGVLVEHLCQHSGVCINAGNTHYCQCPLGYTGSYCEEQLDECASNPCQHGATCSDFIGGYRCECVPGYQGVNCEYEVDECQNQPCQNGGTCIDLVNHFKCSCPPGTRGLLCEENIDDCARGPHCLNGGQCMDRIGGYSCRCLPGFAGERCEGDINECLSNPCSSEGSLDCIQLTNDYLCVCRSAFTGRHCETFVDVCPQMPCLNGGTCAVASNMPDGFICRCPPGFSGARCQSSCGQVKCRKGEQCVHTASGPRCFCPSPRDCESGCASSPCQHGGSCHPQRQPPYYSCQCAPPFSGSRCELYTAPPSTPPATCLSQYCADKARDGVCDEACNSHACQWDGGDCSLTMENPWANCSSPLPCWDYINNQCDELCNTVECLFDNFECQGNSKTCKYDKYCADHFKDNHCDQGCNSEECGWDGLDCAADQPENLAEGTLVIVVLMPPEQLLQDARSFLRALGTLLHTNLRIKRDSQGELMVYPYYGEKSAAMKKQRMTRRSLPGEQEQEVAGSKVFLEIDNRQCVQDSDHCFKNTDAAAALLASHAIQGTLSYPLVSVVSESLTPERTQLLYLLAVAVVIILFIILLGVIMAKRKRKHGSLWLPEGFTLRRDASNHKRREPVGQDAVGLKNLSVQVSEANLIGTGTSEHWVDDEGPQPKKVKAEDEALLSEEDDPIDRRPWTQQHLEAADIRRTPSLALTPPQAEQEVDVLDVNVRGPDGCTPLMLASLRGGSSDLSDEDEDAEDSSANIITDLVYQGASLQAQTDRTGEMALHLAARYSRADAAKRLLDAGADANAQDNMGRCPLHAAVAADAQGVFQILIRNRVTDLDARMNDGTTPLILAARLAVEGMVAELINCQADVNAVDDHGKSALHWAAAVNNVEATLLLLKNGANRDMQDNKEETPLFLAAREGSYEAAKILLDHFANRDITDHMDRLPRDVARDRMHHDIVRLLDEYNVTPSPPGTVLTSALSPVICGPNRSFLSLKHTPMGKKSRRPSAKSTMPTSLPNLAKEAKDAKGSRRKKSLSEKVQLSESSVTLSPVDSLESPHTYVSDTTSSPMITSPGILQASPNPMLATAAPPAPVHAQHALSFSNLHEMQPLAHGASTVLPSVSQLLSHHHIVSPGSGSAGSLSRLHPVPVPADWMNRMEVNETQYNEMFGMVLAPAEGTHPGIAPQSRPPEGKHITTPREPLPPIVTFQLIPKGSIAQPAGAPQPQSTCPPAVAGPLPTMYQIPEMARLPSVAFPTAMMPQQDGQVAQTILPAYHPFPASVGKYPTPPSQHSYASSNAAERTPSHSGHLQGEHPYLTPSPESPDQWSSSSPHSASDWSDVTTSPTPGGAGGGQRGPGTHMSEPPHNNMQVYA

For the compound `COCC(=C=CC[C@@H](O)c1ccc(CO)o1)CCO`, the composite z-score in [1] is -0.403; in test [2] it was -0.196; in test [3] it was -0.188; in [4] it was 0.502; in test [5], -0.235; in test [6] it was 0.178. The composite z-score was -0.149 in test [7]; -0.0032 in test [9]; 0.011 in test [10]; 0.737 in [11]; -0.816 in [15]; -0.256 in test [17]. For the same compound, the composite z-score in [18] was 1.33; in [19], 0.735; in test [20] it was -0.0943. Besides, the z-score in test [8] is -1.71 (inactive); in test [12], -3.24 (inactive); in [13], -2.34 (inactive); in test [14], -2.27 (inactive); in test [16], 1.6 (inactive).
As for `CN(C)CCCNC(=O)[C@@]1(Cc2ccccc2I)c2ccccc2C(=O)N(Cc2ccccc2C(F)(F)F)[C@H]1c1ccc(CO)cc1`, the composite z-score in test [1] is 0.459; in test [2], -1.14; in test [3], -0.22; in test [4], -0.935; in test [5], -0.936; in test [6] it was 1.74. The composite z-score in test [7] is 1.23; in test [9], -0.309; in test [10] it was -0.0645; in [11], 1.05; in test [15], 3.45; in test [17], -0.16. Further, the composite z-score was -1.16 in [18], -0.848 in test [19] and -0.295 in test [20]. Besides, the z-score in test [8] was -1.1 (inactive); in test [12], -0.0554 (inactive); in [13], -19.8 (active); in [14], -2.58 (inactive); in test [16], -0.971 (inactive).
In the case of `O=c1oc(-c2ccccc2)nc2cc(Br)ccc12`, the composite z-score in test [1] was -0.0862; in test [2], 0.0961; in [3] it was -0.103; in [4] it was 0.298; in [5], 0.325; in test [6], -0.0187. Further, the composite z-score in [7] is 0.52; in test [9], 0.127; in [10], -0.287; in test [11] it was 0.35; in [15], 0.711; in test [17] it was -0.0478. Further, the composite z-score is 0.625 in [18], 0.693 in [19] and -0.111 in [20]. The z-score in test [8] is -0.409 (inactive); in [12], 0.844 (inactive); in [13], -1.43 (inactive); in [14], -0.0605 (inactive); in [16], 0.258 (inactive).
For `C=CCC(OC(C)=O)[C@@H]1[C@@H](N(Cc2cccc3ccccc23)C(=O)c2cccc3ccccc23)c2cc(OCCCO)ccc2N1C(=O)c1ccc2ccccc2n1` (stereo not given in full), the composite z-score was -0.218 in [1]; 0.215 in test [2]; 0.0083 in [3]; 0.281 in test [4]; -0.0258 in [5]; -0.0137 in [6]. Also, the composite z-score in test [7] was -0.444; in test [9], 0.0846; in [10], 0.0826; in [11], 0.346; in test [15], 0.681; in test [17] it was -0.0102. The results for the composite z-score in test [18], in [19] and in test [20] were 0.282, -0.0176 and -0.0549, respectively. Besides, the z-score was -2.01 (inactive) in test [8]; -1.03 (inactive) in [12]; 0.626 (inactive) in [13]; -0.964 (inactive) in [14]; -0.764 (inactive) in test [16].
In the case of `Cc1ccc([C@H]2[C@H](C(=O)O)[C@H](Sc3ccccc3)[C@@H](C(C)C)N2S(=O)(=O)c2ccc(C)cc2)cc1`, the composite z-score in [1] was -0.182; in [2], -0.126; in [3], 0.167; in [4], 0.307; in [5], 1.49; in test [6], 1.78. Further, the composite z-score in [7] was 0.945; in test [9] it was 1.31; in test [10], -0.226; in test [11], 1.03; in test [15], 3.03; in [17], 0.179. Besides, the composite z-score is 0.0176 in test [18], 1.13 in test [19] and -0.0679 in [20]. In addition, the z-score in test [8] is -2.58 (inactive); in test [12], -0.611 (inactive); in test [13] it was -0.0319 (inactive); in test [14], -0.993 (inactive); in [16], -1.69 (inactive).

Source of the values: PubChem BioAssay.
